Results filed as inconclusive are left out. A number with no mark means an inactive call. Calls of active or inactive are those of the source. The call rests on the fitted dose curve; in most records, active means well fitted inhibition curve with a large enough effect; inconclusive means small, poorly fitted or top-dose-only effect, or effect the other way; inactive means no such curve, though single readings can be large or run the other way.
On the % scale 0 is the no-effect control and ±100 the full control effect; potency means the concentration at half of the fitted maximal effect.

A short description of this assay: Concentration response confirmation VP16 counterscreen for inhibitors of ROR gamma transcriptional activity. Further: nearly all actives have a fitted effect of over 70% in size. The conditions noted are these: Drosophila S2 Gal4-VP16 UAS-luciferase, luminescence, 20 h; series mostly up to 46.1 µM; activity change, negative = inhibition: at the top concentration. An outline of the steps:
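Drosophila Schneider cells stably carrying Gal4-VP16 under metallothionein promoter plus UAS-Photinus luciferase. Compound preincubated 1 hr, then 700 uM copper sulfate induction for 20 hr at ambient temperature; luminescence read.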
For the compound `CCOC(=O)[C@@H]1[C@H]2COc3ccccc3[C@@H]2N2C(=O)N(c3ccc(OC)cc3)C(=O)[C@@]12C`, the “activity change, negative = inhibition” value is 4.72%.
On to `Cc1ccccc1NC(=O)CCN1CCN(C)CC1`, for which the “activity change, negative = inhibition” value was -2.88%.
Same read-out and setting: to `CCOC(=O)c1oc2cccc(OCC(O)CNC(C)C)c2c1C` (centres undefined) belongs 6.14%.
Turning to `COc1ccc(C(=O)Nc2nc3cc4c(cc3s2)OCCO4)c(OC)c1`, the Potency is 0.223 µM (active).
With `CN1CCN(CCC(=O)Nc2cccc(F)c2)CC1`, the “activity change, negative = inhibition” value was 10.5%.
Consider `N=C1S/C(=C\c2ccco2)C(=O)N1c1nccs1`, for which the Potency is 0.396 µM (active).
On the same count and under the same terms, next, `Cc1nnsc1C(=O)NC1CCCc2c1cnn2-c1ccc(C(C)(C)C)cc1` (centres undefined): 22.3 µM (active).
Still for that read-out and setting: next, `CCOC(=O)c1ccc2nc(Nc3nc4ccc(F)cc4s3)sc2c1`: 25 µM (active).
Take `COc1ccc2[nH]c(C)c(CCN(Cc3cccs3)C(=S)Nc3ccccc3OC)c2c1`: the “activity change, negative = inhibition” value is 37.2%.
The same measure, in the same setting: to `Cc1ccc(NC(=O)CCN2CCN(C)CC2)cc1` belongs 3.53%.
For `CCOc1ccc(C(=O)Nc2nc3ccccc3[nH]2)cc1OCC`, the Potency is 12.5 µM (active).
Regarding `CCN1C(=O)/C(=C/c2ccc(N3CCCC3)cc2)NC1=S`, the Potency was 9.96 µM (active).
Same read-out and setting: next, `COc1ccc2nc(N3C(=O)CNC3=S)sc2c1`: 8.88 µM (active); `S=c1[nH]c(-c2ccc(Br)cc2)cn1CCc1ccccc1`: 14.1 µM (active).
Still for that read-out and setting: next, `O=C(CSCCO)Nc1ccc(C2CCCCC2)cc1`: 9.96 µM (active); `CC(C)(C)S(=O)(=O)c1cnc2c(-c3ccc(Cl)cc3)cnn2c1N`: 6.28 µM (active).
For the compound `Cc1cc(C)c(S(=O)(=O)NCCn2ccc3ccccc32)c(C)c1`, the “activity change, negative = inhibition” value is -83.6%.
The same measure, in the same setting: next, `Cc1nnc(SCC(=O)Nc2ccc(S(=O)(=O)Nc3ccc(Cl)nn3)cc2)s1`: -1.14%.
For the compound `Cc1ccc(-n2[nH]c3c4c(ccc3c2=O)C(=O)c2ccccc2C4=O)cc1`, the “activity change, negative = inhibition” value is 3.45%.
As to `COc1cccc(Cn2c(NCc3ccco3)nc3c2c(=O)n(C)c(=O)n3C)c1`, the Potency was 2.81 µM (active).
The same measure, in the same setting: to `Cc1ccc(C)c(/C=N/n2cc(-c3ccccc3)[nH]c2=S)c1` belongs 9.96 µM (active).
Turning to `Cc1ccc(-c2noc(CCC(=O)N(C)c3ccccc3C)n2)cc1`, the “activity change, negative = inhibition” value was 3.03%.
In the case of `Cn1c(=O)c2c(nc(NCc3ccco3)n2Cc2ccccc2Cl)n(C)c1=O`, the Potency was 3.97 µM (active).
Consider `CCn1cc(C(=O)O)c(=O)c2cc(F)c(N3CCN(C(=S)NC(=O)c4ccccc4C)CC3)cc21`, for which the “activity change, negative = inhibition” value is 6.87%.
Take `COc1ccc(-c2nnc(-c3ccc(N(C)C)cc3)o2)cc1`: the “activity change, negative = inhibition” value was -19.3%.
On to `Cc1oc(-c2ccccc2Cl)nc1CSCC(=O)O`, for which the Potency was 7.91 µM (active).
The same measure, in the same setting: to `Cc1c(CCC(=O)N[C@@H](CC(C)C)C(=O)O)c(=O)oc2cc3oc4c(c3cc12)CCCC4` belongs 4.99 µM (active).
For `CC(C)CC(=O)NS(=O)(=O)c1ccc(N)cc1`, the “activity change, negative = inhibition” value was -12.3%.
Regarding `Cc1ccc(Oc2nc(-c3ccccn3)nc3ccccc23)cc1`, the Potency was 3.53 µM (active).
On the same count and under the same terms, next, `Cc1ccc(S(=O)(=O)NCc2ccncc2)cc1`: 12.5 µM (active); `CCN1CCCc2cc(CN(CCN3CCOCC3)C(=S)Nc3ccc(C)cc3)ccc21`: 11.2 µM (active).
Turning to `Cc1cc(C)c2[nH]c(C(=O)Nc3ccc4c(c3)OCO4)cc2c1`, the “activity change, negative = inhibition” value is -13.4%.
In the case of `S=c1[nH]nc(-c2cc(-c3ccccn3)nc3ccccc23)o1`, the “activity change, negative = inhibition” value was 20.8%.
Same read-out and setting: to `CC1Oc2ccccc2N(CC(=O)NCCN2CCOCC2)C1=O` (centres undefined) belongs -6.52%.
